In PubChem BioAssay (NCATS) one finds outcome and Potency data, which are given here for eight compounds.

Inconclusive results are not listed. The source made the active and inactive calls. Calls follow the shape of the dose curve; as a rule, active = well fitted curve in the direction sought with a large enough effect; inconclusive = small, poorly fitted or top-dose-only effect, or another doubt; inactive = no such curve, though single readings can be large; an effect the other way counts as inactive or inconclusive.

Assay [1] can be described thus: MultiTox-Fluor Cytotoxicity Assay - LYMP1-001 - Dead Cells (AID 946). A digest of the protocol:
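In this qHTS, 15 uM tetraoctylammonium bromide defined 100% and DMSO defined basal activity. Lymphoblastoid cells (LYMP1-001, 2500 per well) received compound for 16 hr at 37 C before a fluorogenic dead-cell substrate readout at 485/520 nm.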

Assay [2] is described as follows: MultiTox-Fluor Cytotoxicity Assay - LYMP1-001 - Live Cells (AID 947).
Assay [3] in a line: Cell Viability - LYMP1-002 - Assay at 16 hr (AID 948). A digest of the protocol:
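LYMP1-002 human lymphoblastoid cells, 2500/well, were treated with compounds for 16 hr at 37 C in complete medium. Viability was read as intracellular ATP by CellTiter-Glo luminescence, and AC50 was derived from a Hill fit to concentration-response data.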

The nature of assay [4]: MultiTox-Fluor Cytotoxicity Assay - LYMP1-002 - Dead Cells (AID 960). Also: nearly all actives have a fitted effect of over 60% in size. A digest of the protocol:
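Human lymphoblastoid cells (LYMP1-002), 2500/well in complete medium, were exposed to compounds for 16 hr at 37 C. Dead-cell protease activity was read as bis-AAF-R110 fluorescence (Ex/Em 485/520), normalized to DMSO and 15 uM tetraoctylammonium bromide; AC50 from Hill fits.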

Assay [5] in a line: MultiTox-Fluor Cytotoxicity Assay - LYMP1-003 - Dead Cells (AID 961). Also: nearly all actives have a fitted effect of over 70% in size. A digest of the protocol: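 Acute toxicity is scored as increased dead-cell protease activity in human lymphoblastoid LYMP1-003 cells after 16 h compound exposure in complete culture medium. Activity is normalized to DMSO basal and 15 uM tetraoctylammonium bromide as full response.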
Assay [6] in a line: MultiTox-Fluor Cytotoxicity Assay - LYMP1-003 - Live Cells (AID 962).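 Also: cytotoxic hits lower the live-cell protease signal.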 A digest of the protocol:
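LYMP1-003 human lymphoblastoid cells (2500/well) in complete medium were preincubated 5 hr at 37 C, then exposed to compounds for 16 hr at 37 C. Live-cell protease cleavage of GF-AFC read by fluorescence (Ex/Em 405/510); AC50 from Hill fits.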

Assay [7] is described as follows: Cell Viability - LYMP1-003 - Assay at 24 hr (AID 963). A digest of the protocol:
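Human lymphoblastoid LYMP1-003 cells (2500/well) were rested 5 hr at 37 C, then exposed to compounds in complete medium for 24 hr at 37 C. Cellular ATP was quantified by CellTiter-Glo luminescence, and AC50 values came from Hill fits of concentration-response data.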

The nature of assay [8]: Cell Viability - LYMP1-003 - Assay at 40 hr (AID 964). Also: series mostly up to about 92 µM; nearly all actives have a fitted effect of over 60% in size. A digest of the protocol:
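Human lymphoblastoid LYMP1-003 cells, 2500/well in complete medium, rested 5 hr at 37 C, then exposed to compounds for 40 hr at 37 C. Viability read as intracellular ATP by CellTiter-Glo luminescence; AC50 from Hill fits of concentration-response data.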

Assay [9] in a line: Cell Viability - LYMP2-003 (AID 965).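 Also: cells exposed to compounds for 24 h before reading; nearly all actives have a fitted effect of over 50% in size.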 A digest of the protocol: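 Human lymphoblastoid LYMP2-003 cells, 2500/well, exposed to compounds for 24 h at 37 C in complete medium. Viability read as intracellular ATP by CellTiter-Glo luminescence; AC50 from Hill-equation fits of qHTS concentration-response data.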
A short description of assay [10]: Cell Viability - LYMP2-004 (AID 966). Also: nearly all actives have a fitted effect of over 65% in size. A digest of the protocol: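 Human lymphoblastoid cells (2500/well) in complete medium were treated with compounds for 24 hr at 37 C, then intracellular ATP was measured by CellTiter-Glo luminescence. AC50 values came from Hill-equation fits of concentration-response data.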
Assay [11] in a line: Cell Viability - LYMP2-005 (AID 967). Also: series mostly up to about 92 µM. A digest of the protocol:
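Human lymphoblastoid LYMP2-005 cells, 2,500 per well in complete medium, rested 5 h at 37C then compound-treated 24 h at 37C. Intracellular ATP read by CellTiter-Glo luminescence after 30 min at room temperature; AC50 from Hill-equation fits of concentration-response data.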

The nature of assay [12]: Cell Viability - LYMP2-009 (AID 968). Also: nearly all actives have a fitted effect of over 55% in size. Also: potency is read from the fitted curve at half-maximal effect.
Assay [13] is described as follows: Cell Viability - LYMP2-011 (AID 969). Also: nearly all actives have a fitted effect of over 60% in size. A digest of the protocol:
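Human lymphoblastoid cells (2500/well) were plated in complete medium, preincubated 5 hr at 37 C, then exposed to compounds for 24 hr at 37 C. Intracellular ATP was read by CellTiter-Glo luminescence, and AC50 came from Hill-equation concentration-response fits.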

Assay [14] is described as follows: Cell Viability - LYMP2-013 (AID 970). Also: nearly all actives have a fitted effect of over 55% in size. Also: potency is read from the fitted curve at half-maximal effect. A digest of the protocol: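 Human lymphoblastoid cells, 2500/well, were preincubated 5 hr at 37 C, then treated with compounds for 24 hr at 37 C in complete medium. Intracellular ATP was read by CellTiter-Glo luminescence; AC50 from Hill-equation fits of concentration-response data.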
Assay [15] can be described thus: Cell Viability - LYMP2-015 (AID 971). Also: nearly all actives have a fitted effect of over 55% in size. Also: potency is read from the fitted curve at half-maximal effect. A digest of the protocol:
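Human lymphoblastoid cells (2500/well) in complete medium were preincubated 5 hr at 37 C, then compound-treated 24 hr at 37 C. Intracellular ATP was read by CellTiter-Glo luminescence after 30 min at room temperature; AC50 came from Hill-equation concentration-response fits.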

A short description of assay [16]: Cell Viability - LYMP2-017 (AID 972). Also: nearly all actives have a fitted effect of over 55% in size. Also: potency is read from the fitted curve at half-maximal effect. A digest of the protocol: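 Human lymphoblastoid cells (2500/well) were seeded in complete medium, held 5 hr at 37 C, then exposed to compounds for 24 hr at 37 C. Intracellular ATP was read by CellTiter-Glo luminescence after 30 min at room temperature, with AC50 values from Hill-equation fits.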
Assay [17] is described as follows: Cell Viability - LYMP2-019 (AID 973). Also: nearly all actives have a fitted effect of over 55% in size. Also: potency is read from the fitted curve at half-maximal effect. A digest of the protocol: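 Human lymphoblastoid cells were seeded at 2500 cells/well, preincubated 5 hr at 37 C, then exposed to compounds for 24 hr at 37 C in complete medium. Intracellular ATP was measured by CellTiter-Glo luminescence; AC50 from Hill fits.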
Assay [18] is described as follows: Cell Viability - LYMP2-021 (AID 974). Also: potency is read from the fitted curve at half-maximal effect. A digest of the protocol:
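Human lymphoblastoid cells (2500/well) were preincubated 5 hr at 37 C, then exposed to compounds for 24 hr at 37 C in complete medium. Intracellular ATP was read by CellTiter-Glo luminescence; AC50 came from Hill-equation fits of concentration-response data.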

Assay [19] is described as follows: Cell Viability - LYMP2-023 (AID 975). Also: nearly all actives have a fitted effect of over 55% in size. Also: potency is read from the fitted curve at half-maximal effect. A digest of the protocol:
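Human lymphoblastoid cells (2500/well) were preincubated 5 hr at 37 C, then exposed to compounds for 24 hr at 37 C in complete medium. Cellular ATP was read by CellTiter-Glo luminescence, and AC50 came from Hill-equation fits.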

The nature of assay [20]: MultiTox-Fluor Cytotoxicity Assay - LYMP1-002 - Live Cells (AID 955). A digest of the protocol:
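Human lymphoblastoid LYMP1-002 cells, 2500/well in complete medium, rested 5 hr at 37 C, then exposed to compounds for 16 hr at 37 C. Live-cell protease cleavage of GF-AFC read by fluorescence (Ex/Em 405/510) after 60 min at room temperature; AC50 from Hill fits.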

`Cc1c(C(=O)O)cccc1[N+](=O)[O-]`: the call in assay [1], in assay [2], in assay [3], in assay [4] and in assay [11] was inactive. For the same compound, the Potency entry in [5], in [6], in assay [7], in [8], in assay [9] and in assay [10] was “inactive” throughout. Moreover, the Potency entry in assay [12], in assay [13], in assay [14], in assay [15], in assay [16] and in assay [17] was “inactive” throughout. The Potency result in assay [18] and in assay [19] was “inactive” in each case.

Regarding `CCCCC/C=C/C=C/C=O`, the outcome in assay [1], in [2], in assay [3] and in assay [20] was inactive. Also, the Potency entry in assay [5], in [6] and in assay [8] was “inactive” each time. The Potency in assay [12] was 39.8 µM (active); in [14], 50.1 µM (active); in assay [15], 31.6 µM (active); in assay [16], 31.6 µM (active); in assay [17] it was 50.1 µM (active); in [18], 39.8 µM (active). Moreover, the Potency in assay [19] is 50.1 µM (active).

As for `CCOc1ccc(NC(C)=O)cc1N`, the compound was called inactive in assay [1], in assay [2], in assay [3], in assay [20], in assay [4] and in [11]. Moreover, the Potency result in assay [5], in assay [6], in assay [8], in [9], in [10] and in assay [12] was “inactive” in each case. In addition, the Potency entry in assay [13], in assay [14], in assay [15], in assay [17], in assay [18] and in assay [19] was “inactive” each time.

`CNc1ccccc1`: the compound was called inactive in assay [1], in [2], in assay [3], in assay [4] and in assay [11]. For the same compound, the Potency entry in [5], in assay [6], in assay [7], in [8], in assay [9] and in assay [10] was “inactive” throughout. In addition, the Potency entry in assay [12], in [13], in assay [14], in assay [15], in assay [16] and in [17] was “inactive” each time. In addition, the Potency result in assay [18] and in assay [19] was “inactive” each time.

As for `Cc1ccccc1Br`, the compound was classed as inactive in assay [1], in assay [2], in assay [3], in [20] and in assay [11]. In addition, the Potency result in assay [5], in assay [6], in assay [7], in [8], in assay [9] and in assay [10] was “inactive” each time. The Potency result in assay [12], in assay [13], in assay [14], in assay [15], in assay [17] and in assay [18] was “inactive” throughout. Further, the Potency entry in [19] was “inactive”.

For `O=[N+]([O-])c1c(Cl)cc(Cl)cc1Cl`, the call in assay [1], in assay [2], in assay [3], in assay [4] and in [11] was inactive. Also, the Potency result in [5], in assay [6], in [7], in assay [8], in [9] and in assay [10] was “inactive” each time. Moreover, the Potency entry in assay [12], in assay [13], in assay [14], in assay [15], in assay [16] and in assay [17] was “inactive” in each case. Also, the Potency entry in assay [18] and in assay [19] was “inactive” throughout.

With `CC(C)=CCl`, the compound was classed as inactive in assay [1], in assay [2], in assay [3], in assay [20] and in assay [11]. In addition, the Potency entry in [5], in [6], in assay [7], in assay [8], in assay [9] and in assay [10] was “inactive” throughout. In addition, the Potency entry in assay [12], in [13], in assay [14], in assay [15], in assay [16] and in assay [17] was “inactive” in each case. Further, the Potency entry in assay [18] and in assay [19] was “inactive” in each case.

For `CC(=O)OC(C)C`, the call in [1], in assay [2], in [3], in [4] and in assay [11] was inactive. The Potency entry in assay [5], in assay [6], in assay [7], in assay [8], in assay [9] and in assay [10] was “inactive” each time. Further, the Potency result in assay [12], in [13], in [14], in assay [15], in [16] and in assay [17] was “inactive” each time. The Potency entry in [18] and in [19] was “inactive” throughout.
